Pf Dd2 growth – Plasmodium falciparum Dd2 growth inhibition; P. falciparum Dd2 growth, SYBR Green, 72 h; Potency, µM (titrated, usually from 28.9 µM), most hits filed as inhibitors; hit rate 4.3% among 120,000; AID 1347417; active means well fitted inhibition curve with a large enough effect; further: nearly all actives have a fitted effect of over 65% in size
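Infected erythrocytes (Dd2, 0.3% parasitemia, 2.5% hematocrit final) are added to compound in RPMI-1640/Albumax II medium, grown 72 h at 37C in low oxygen, then lysed with saponin/Triton-X containing SYBR Green and read by fluorescence.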
A number is an active result; . = inactive. This is one part of a sample in which hits are shown more often than they occur.

SMILES	Pf Dd2 growth
COc1ccccc1CC(=O)N1CCCc2ncc(C(=O)NC(c3ccccc3)c3ccccc3)cc21	.
Cc1noc(-c2cn(C3CCN(C(=O)c4ccc(C)s4)CC3)nn2)n1	.
O=C(NCCSc1c(-c2ccc(Br)cc2)[nH]c2ccccc12)c1ccc(S(=O)(=O)N2CCOCC2)cc1	5.6µM
C1CNC(c2nc(C3CCOCC3)no2)C1 (stereo unspecified)	.
Cc1c(-c2cccc(NC(=O)Nc3ccc(Cl)cc3)c2)nc2ncccn12	.
CC(NC(=O)c1ccc(CSc2nc3ccncc3n2Cc2ccc(F)cc2)cc1)c1ccccc1 (stereo unspecified)	8.9µM
COc1ccc(C(=O)N[C@@H]2CCC[C@@H]2C(=O)N2CCN(c3ccccc3F)CC2)cc1	10µM
O=C(Cn1nc2c(cc1=O)CCCC2)NC1CCN(Cc2ccccc2)CC1	.
COc1ccc(-n2ncc(C(=O)N3CCN(c4cc(C)ccc4C)CC3)c2C2CCN(C(=O)OC(C)(C)C)CC2)cc1	.
COc1ccccc1CN1C(=O)O[C@@H]2CN(C(=O)NC3CCCCC3)C[C@@H]21	.
Cc1ccc(-n2c(C)cc(/C=C(\C#N)C(=O)Nc3ccc(C)c(C)c3)c2C)cc1	.
Nc1cc(N2CCC(Oc3ccc4c(c3)OCO4)(C(=O)O)CC2)ncn1	.
CC(C)Nc1ccc2nnc(C3CCC3)n2n1	.
O[C@]12CCNC[C@H]1CN(Cc1cccc(-c3ccccc3)c1)CC2	8.9µM
COc1ccc(CN2C[C@@H]3C(=O)N(CCCN4CCCC4=O)C(=O)[C@@H]3C2)cc1OC	.
CC(=O)NCC(=O)N1CCC(Oc2ccccc2-c2nc(C3CC3)no2)C1 (stereo unspecified)	.
CCn1cc2nc(SCc3cccc(C)c3)n(CCc3ccccc3)c(=O)c2n1	.
O=S1(=O)NCC2(CCN(Cc3ccoc3)CC2)Oc2ncccc21	.
COCCNC(=O)[C@@H]1C[C@@H](O)CN1C1CCN(C(=O)CCc2c[nH]c3ccccc23)CC1	.
CN(Cc1cccn1C)C(=O)c1ccc(C(F)(F)F)cc1	.
N#Cc1ccc(C(=O)N2CCC3(CC2)NC(=O)N(Cc2ccc(Cl)cc2)C3=O)cc1	.
COc1ccc(CN2CCN(Cc3cc4ccccc4[nH]3)CC2CCO)c(C)c1C (stereo unspecified)	8.91µM
Cc1ccc(/C=C/C(=O)Nc2ccc3nc(N4CCC(C)CC4)cc(C)c3c2)cc1	.
Cc1ccccc1CNC[C@H]1O[C@@H]2C[C@@H](CC(=O)NCc3nccn3C)O[C@@H]2[C@@H]1O	.
Cc1ccc(CN2CCCCCNC(=O)CC2c2ccccc2)o1 (stereo unspecified)	.
SMILES	Pf Dd2 growth
CC(C)C(=O)N1CCCC(c2noc(COc3ccccc3F)n2)C1 (stereo unspecified)	.
COc1ccccc1N1CCCc2ncc(C(=O)N3CC[S+](=O)([O-])CC3)cc21	.
CC(=O)N1CCOc2cc(S(=O)(=O)NC(C)c3ccccc3)c(Cl)cc21 (stereo unspecified)	.
C=CCN1CC(C(=O)N2CCn3nc(Cc4ccccc4)cc3C2)CC1=O (stereo unspecified)	.
Fc1cccc(-c2cc(-c3cn[nH]c3)c3cncn3c2)c1	.
Cc1cc(C(=O)N2CCc3c(nc(-c4ccc(F)cc4)[nH]c3=O)C2)nn1C	.
COc1ccc(-c2cc(C[C@H]3CNCC[C@H]3CC(=O)NCc3ccc(OC)c(OC)c3)no2)cc1	.
Cc1cc(O)c(C(c2ccccc2)N2CCN(C)CC2)c(=O)n1Cc1ccco1 (stereo unspecified)	.
NC(=O)c1ccccc1OCC(=O)N1CC(CNc2ccccc2)C2(C1)CN(c1ccccc1)C2 (stereo unspecified)	.
Cc1nnc(CN(C)c2ccc(-c3nc(CCCc4ccccc4)no3)cn2)o1	.
Cc1nnc(SCC(=O)Nc2ccc(N(C)C)cc2)[nH]c1=O	11µM
C[C@@H]1C(=O)O[C@H]2[C@H]1CC[C@@]1(C)Cc3sc(NS(=O)(=O)c4ccc(F)c(Cl)c4)nc3[C@@H](C)[C@H]21	.
CCOc1ccc(-c2nc(C3CC(=O)N(c4ccc(F)cc4)C3)no2)cc1OCC (stereo unspecified)	.
CC(C)Oc1ccccc1CN1CCC2(CC1)CC(O)CCO2 (stereo unspecified)	5µM
COC(=O)c1ccc(Nc2nnc(-c3ccc(C)c(S(=O)(=O)N4CCN(C)CC4)c3)c3ccccc23)cc1	1.6µM
Cc1noc([C@@H]2CN(C(=O)c3ccc4cc[nH]c4c3)C[C@H]2CO)n1	.
COc1ccc(C(=O)N2CCCn3nc(C)c(-c4ccccc4-c4ccccc4)c32)cc1	10µM
COCC1CN(Cc2c[nH]c3ccccc23)CC12CCNCC2 (stereo unspecified)	.
C=CCNC(=O)O[C@@H]1CC[C@]2(C)C(CC[C@@H](O)[C@H]2CC(=O)NCc2ccc3c(c2)OCO3)[C@]1(C)CO (stereo partly specified)	.
Cc1noc(C)c1-c1cc2cc(C(C)C)oc2c(NC2CCOCC2)n1	11µM
COc1ccc(-c2nn(-c3ccccc3C)cc2CN2C[C@@H](C)O[C@@H](C)C2)cc1F	10µM
O=C(CCn1cnc2ccccc21)N1CCn2nc(Cc3ccccc3)cc2C1	.
CCOC(=O)c1c(C)n(-c2ccc(OC)cc2)c2ccc(OC(=O)COc3ccccc3)cc12	11µM
CC(C)N1CCC(CC(=O)N2CCn3nc(Cc4ccccc4)cc3C2)CC1	10µM
O=C1C(N2CCN(S(=O)(=O)c3cccs3)CC2)CCN1Cc1ccccn1 (stereo unspecified)	.
SMILES	Pf Dd2 growth
CCc1nncn1C1CCN(S(=O)(=O)c2ccc(OC)cc2)CC1	.
Cc1oc(-c2ccc(C(F)(F)F)cc2)nc1CN(C)C(C)c1cccs1 (stereo unspecified)	.
COc1cccc(-c2cccc(CN3CCCC(C)(NC(C)=O)C3)c2)c1 (stereo unspecified)	.
COCCn1c(C)cnc1CC1CCCN(S(=O)(=O)c2cccc(F)c2)C1 (stereo unspecified)	8.9µM
Cc1noc(C)c1C(=O)N1CCC2(CC1)NCCc1c2[nH]c2ccccc12	.
CN1c2cc(C(=O)Nc3ccc(F)cc3)ccc2C(=O)N2CCCCCC21 (stereo unspecified)	.
Cc1ccc(CN2CCC(Oc3ccc4ccccc4c3)(C(=O)O)CC2)o1	.
Cn1c(=O)c2cc(C(=O)NCCCN3CCN(c4ccc(F)cc4)CC3)sc2c2ccccc21	.
O=C(NCc1cccnc1)[C@@H]1C[C@@H](O)CN1C1CCN(C(=O)CN2CCCCCC2)CC1	.
O=C(O)c1ccc2c(c1)n(Cc1cccc(F)c1)c(=O)c1ccnn12	.
O=C1CCC(C(=O)N2CCN(Cc3ccc(F)cc3)CC(O)C2)=NN1 (stereo unspecified)	.
Clc1ccc(-c2noc3ncnc(NC4CCCCC4)c23)cc1	.
C=CCn1cc2c3c(cccc31)[C@H](CC(C)C)N[C@H](C(=O)NCCCN1CCCC1=O)C2	.
CC(=O)C1=C(c2ccc(Cl)c(Cl)c2)N(C(C)=O)n2c(nnc2-c2ccccc2)S1	.
O=C(Cc1ccccc1)N1CCC2(CC1)CC(N(Cc1ccccc1)C1CC1)CCO2 (stereo unspecified)	.
CNC(=O)C1CN(c2ccccc2)C(=O)N1 (stereo unspecified)	.
CNC(=O)CCC[C@@H]1[C@H]2CCCN3CCC[C@@H](CN1C(C)=O)[C@@H]23	.
CC(C)CCN(C1CCOCC1)C1CCN(C(=O)c2ccncc2)CC1	.
Cc1cccc(C)c1NC(=O)Cn1cc(C(=O)c2ccco2)c2ccccc21	.
Cc1nc2cccnc2n1CC1CCCN(C(=O)Nc2cccc(C(F)(F)F)c2)C1 (stereo unspecified)	11µM
CCC(=O)C1=C(c2ccc(F)cc2)N(C(=O)CC)n2cnnc2S1	4.47µM
CN(C)C[C@@H]1CN(C)C[C@H]1NC(=O)c1ccccc1OC(F)(F)F	.
